An excerpt weighted towards active compounds, which were near 32% of everything screened.
CYP2C9 activ – increases human cytochrome P450 2C9 activity; AID 1024; activation factor at 5 µM; 96,000 tested, 1.4% active; recombinant CYP2C9, luciferin-H conversion, luminescence; active compounds read high; factor 1 = untreated enzyme, 0 = blocked;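 active = activation factor of 2 or more for CYP2C9 at a 5 µM dose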;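 also: 0 = sulfaphenazole-blocked wells and 1 = vehicle-only wells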
Target sequence (P11712 whole entry, looked up): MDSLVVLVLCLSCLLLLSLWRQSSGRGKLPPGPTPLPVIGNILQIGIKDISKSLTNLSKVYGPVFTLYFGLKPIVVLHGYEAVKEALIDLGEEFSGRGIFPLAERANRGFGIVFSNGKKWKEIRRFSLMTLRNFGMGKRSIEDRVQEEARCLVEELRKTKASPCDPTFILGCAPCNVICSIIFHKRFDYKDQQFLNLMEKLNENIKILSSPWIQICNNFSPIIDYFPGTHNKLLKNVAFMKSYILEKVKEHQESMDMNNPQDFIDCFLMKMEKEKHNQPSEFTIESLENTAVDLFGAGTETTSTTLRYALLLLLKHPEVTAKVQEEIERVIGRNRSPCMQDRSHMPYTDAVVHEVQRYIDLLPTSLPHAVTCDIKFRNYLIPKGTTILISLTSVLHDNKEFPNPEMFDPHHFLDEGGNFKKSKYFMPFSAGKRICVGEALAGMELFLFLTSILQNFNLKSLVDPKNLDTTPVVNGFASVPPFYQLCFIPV
PostGolgi ctrl – growth of the yeast control strain, post-Golgi counter-screen | efflux-deficient yeast background strain, growth absorbance A615, 16 h | 98,000 tested, 5% active | inhibition, % at 10 µM
CYP2C19 act – cytochrome P450 2C19 (human) activation. P33261. recombinant CYP2C19, luciferin-H EGE luminescence; active compounds read high; 0 = fully inhibited enzyme, 1 = untreated enzyme. activation factor at 5 µM. 96,000 tested, under 10 active. AID 1025;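 active = activation factor of at least 2 at 5 µM in the primary screen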;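 also: 0 = wells with 2.5 mM tranylcypromine and 1 = vehicle-only wells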
CYP2C9 inhib – human CYP2C9 inhibition; P11712; CYP2C9 Supersomes, luciferin-H conversion, luminescence; inhibition, % at 5 µM; 96,000 tested, 20% active;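 active = blocking of liver enzyme CYP2C9 beyond about 50% at 5 µM, limit read from the data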
PostGolgi yeast – growth inhibition of a yeast mutant, post-Golgi transport screen. post-Golgi transport phenotypic cell assay. inhibition, % at 10 µM. 98,000 tested, 0.9% active;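 also: yeast cells grown in 1536-well plates; yeast grown about 18 h at 30C before absorbance read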
CYP2C19 inh – inhibitors of human CYP2C19 | P33261 | CYP2C19 Supersomes, luciferin-H EGE luminescence, 30 min | inhibition, % at 5 µM | 96,000 tested, 21% active | AID 778;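 active = CYP2C19 inhibition above a set limit at 5 µM in the primary screen, cut at about 50% in these data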;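 also: plate controls were negative control wells for no effect and 2.5 mM tranylcypromine positive control for full effect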
The depositor's hits bear a star. Rule as the data show it, unless noted: active = inhibition above about 30%; inactive = the rest.

How did CCOc1cc(S(=O)(=O)NCc2cccs2)ccc1Cl do in these assays?
CYP2C9 activ: 1.6; PostGolgi ctrl: 13.8; CYP2C19 act: 0.5; CYP2C9 inhib: -64.1; PostGolgi yeast: 2.6; CYP2C19 inh: 49.2

Results for CC(C)(C)n1nnnc1C(c1cccc(C#N)c1)N1CCCCCC1 (stereo not drawn) ?
CYP2C9 activ: 0.6; PostGolgi ctrl: 1.6; CYP2C19 act: 0.6; CYP2C9 inhib: 35.8; PostGolgi yeast: 9.8; CYP2C19 inh: 38.4

What do the screens show for `COc1ccc(NC(=O)c2ccc3c(c2)C(=O)N(Cc2cccnc2)C3=O)c(OC)c1`?
PostGolgi ctrl: 0.1; PostGolgi yeast: -6.9

Results for Cc1cccc(C)c1OCC(O)Cn1ccnc1C (stereo not drawn) ?
CYP2C9 activ: 0.8; PostGolgi ctrl: 4.0; CYP2C19 act: 0.5; CYP2C9 inhib: 22.6; PostGolgi yeast: -7.4; CYP2C19 inh: 53.1*

Results for CCCS(=O)(=O)c1cn2cccc(N)c2c1S(=O)(=O)CCC ?
CYP2C9 activ: 0.9; PostGolgi ctrl: 31.3*; CYP2C19 act: 0.9; CYP2C9 inhib: 11.2; PostGolgi yeast: -0.6; CYP2C19 inh: 10.9

Results for COc1ccccc1NC(=O)Cc1noc(CSc2cc(C)c3ccccc3n2)n1 ?
CYP2C9 activ: 0.6; PostGolgi ctrl: 17.8; CYP2C19 act: 0.1; CYP2C9 inhib: 40.0; PostGolgi yeast: 4.0; CYP2C19 inh: 93.0*

Results for CN(C1CCCCC1)S(=O)(=O)c1ccc(NC(=O)C2CCCCC2)cc1 ?
CYP2C9 activ: 0.8; PostGolgi ctrl: 63.0*; CYP2C19 act: 0.8; CYP2C9 inhib: 17.8; PostGolgi yeast: -6.2; CYP2C19 inh: 16.6

What do the screens show for `CCOC(=O)c1[nH]c2ccc(Br)cc2c1NC(=O)CCN1CCN(C(=O)OCC)CC1`?
CYP2C9 activ: 0.2; PostGolgi ctrl: -1.8; CYP2C19 act: 0.5; CYP2C9 inhib: 76.1*; PostGolgi yeast: 0.6; CYP2C19 inh: 48.2

How did O=S(=O)(c1ccccc1)N1CCN(c2nc3ccccc3s2)CC1 do in these assays?
CYP2C9 activ: 1.1; PostGolgi ctrl: 17.4; CYP2C19 act: 0.9; CYP2C9 inhib: -7.9; PostGolgi yeast: 28.9; CYP2C19 inh: 11.6

Results for CC(Nc1cc(N2CCN(C(=O)C(C)(C)C)CC2)ccc1[N+](=O)[O-])c1ccccc1 (stereo not drawn) ?
CYP2C9 activ: 0.5; PostGolgi ctrl: 26.8; CYP2C19 act: 0.4; CYP2C9 inhib: 50.2*; PostGolgi yeast: -0.3; CYP2C19 inh: 56.4*

Results for Nc1c(Cl)cc(Cl)cc1C(=O)OCC(=O)NC1CC1 ?
CYP2C9 activ: 2.1*; PostGolgi ctrl: 12.8; CYP2C19 act: 0.6; CYP2C9 inhib: -112.6; PostGolgi yeast: 7.2; CYP2C19 inh: 41.4

How did Clc1ccc(-c2nnsc2SCc2ccccc2)cc1 do in these assays?
CYP2C9 activ: 0.7; PostGolgi ctrl: 12.7; CYP2C19 act: 1.1; CYP2C9 inhib: 25.5; PostGolgi yeast: 24.4; CYP2C19 inh: -12.6

What do the screens show for `CNc1nnc(-c2cc3ccccc3oc2=O)s1`?
CYP2C9 activ: 0.9; PostGolgi ctrl: 10.6; CYP2C19 act: 0.8; CYP2C9 inhib: 12.2; PostGolgi yeast: 2.2; CYP2C19 inh: 16.5

How did Nc1ccc2nc(SCc3ccc([N+](=O)[O-])cc3)sc2c1 do in these assays?
CYP2C9 activ: 0.4; PostGolgi ctrl: 13.4; CYP2C19 act: 0; CYP2C9 inhib: 58.7*; PostGolgi yeast: 7.8; CYP2C19 inh: 97.3*

How did COc1ccc(OC)c(N2C(=O)CC(C(C)c3ccccc3)C2=O)c1 (stereo not drawn) do in these assays?
CYP2C9 activ: 0.8; PostGolgi ctrl: 5.2; CYP2C19 act: 0.3; CYP2C9 inhib: 19.1; PostGolgi yeast: 6.6; CYP2C19 inh: 66.2*

Results for Cc1cccc(Nc2nn3c(=O)c4ccccc4nc3s2)c1 ?
CYP2C9 activ: 0.7; PostGolgi ctrl: 4.2; CYP2C19 act: 0.8; CYP2C9 inhib: 26.1; PostGolgi yeast: -0.3; CYP2C19 inh: 15.1

How did COc1cccc(-c2nc(CSCC(=O)NCC3CCCO3)c(C)o2)c1 (stereo not drawn) do in these assays?
CYP2C9 activ: 0.8; PostGolgi ctrl: 2.5; CYP2C19 act: 0.9; CYP2C9 inhib: 16.5; PostGolgi yeast: -1.1; CYP2C19 inh: 11.5

What do the screens show for `CCOC(=O)CN(C(=O)CSc1nnc(-c2cccc(OC)c2)o1)c1ccc(F)cc1`?
CYP2C9 activ: 0.1; PostGolgi ctrl: 12.3; CYP2C19 act: 0.1; CYP2C9 inhib: 91.9*; PostGolgi yeast: -15.9; CYP2C19 inh: 85.2*

What do the screens show for `CCOC(=O)C1CCN(C(C(=O)NC2CCCCC2)c2ccc(OC)cc2)CC1` (stereo not drawn)?
CYP2C9 activ: 1.2; PostGolgi ctrl: 8.6; CYP2C19 act: 0.7; CYP2C9 inhib: -24.9; PostGolgi yeast: 8.5; CYP2C19 inh: 25.9

Bioassay records: PubChem, several laboratories
